Drawing on PubChem BioAssay (Tox21), this text covers outcome, Potency and max activation for eight compounds.

A short description of assay [1]: qHTS assay to identify small molecule agonists of the TGF-beta/Smad signaling pathway - cell viability counter screen (AID 1346829). Note: top concentration of the series differs between compounds; % is set by controls: 0 for no effect and ±100 for the full control effect; nearly all actives have a fitted effect of over 45% in size. Summed up:
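Here the cytotoxicity of library compounds is measured in SBE-bla HEK 293T cells treated for 5 hr, using CellTiter-Glo added to wells already read for the beta-lactamase reporter.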
For orientation: Quantitative high-throughput screening tests each substance at several concentrations.

Assay [2] is described as follows: qHTS assay to identify small molecule agonists of the TGF-beta/Smad signaling pathway (AID 1346859; active = well fitted activation curve with a large enough effect in the signal ratio in the repeat runs, not every such curve was filed as active; the % refers to the signal ratio; note: series mostly up to about 77 µM; % is set by controls: 0 for no effect and ±100 for the full control effect). In outline:
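Stable Smad binding element-beta-lactamase HEK 293T cells; 5 hr compound exposure at 37 C under 5% CO2; 2 hr room-temperature substrate step; fluorescence excited at 405 nm, collected at 460 nm and 530 nm.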

The target in assay [3] is Thyrotropin-releasing hormone receptor (Homo sapiens) (UniProt P34981). The assay is described as follows: qHTS assay to identify small molecule agonists of the thyrotropin-releasing hormone receptor (TRHR) signaling pathway (AID 1346891; calls by dose curve;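 note: HEK293 cells expressing TRHR with calcium dye readout; series mostly up to about 58 µM; % is set by controls: 0 for no effect and ±100 for the full control effect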). Summed up: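 In 1536-format, 1500 TRHR-Hek293 cells per well grew 18 h, took up calcium dye for 2 h at 37 °C, received compound, and were read kinetically; 15-point titrations, triplicates.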
Sequence of Thyrotropin-releasing hormone receptor (Homo sapiens) (P34981 whole entry, looked up): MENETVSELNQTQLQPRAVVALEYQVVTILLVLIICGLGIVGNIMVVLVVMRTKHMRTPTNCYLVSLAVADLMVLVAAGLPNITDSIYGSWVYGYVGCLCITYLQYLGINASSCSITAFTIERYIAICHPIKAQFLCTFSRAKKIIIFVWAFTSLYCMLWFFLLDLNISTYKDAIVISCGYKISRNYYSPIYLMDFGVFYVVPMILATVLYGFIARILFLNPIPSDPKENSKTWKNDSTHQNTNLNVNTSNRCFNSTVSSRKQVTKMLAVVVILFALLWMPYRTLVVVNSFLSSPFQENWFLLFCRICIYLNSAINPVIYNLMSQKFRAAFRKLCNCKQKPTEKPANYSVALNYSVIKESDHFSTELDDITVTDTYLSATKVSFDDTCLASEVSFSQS

Assay [4] can be described thus: Human pregnane X receptor (PXR) small molecule agonists, qHTS cell viability counter screen (AID 1346977). Note: % is set by controls: 0 for no effect and ±100 for the full control effect; nearly all actives have a fitted effect of over 50% in size. In outline: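 Readout is CellTiter-Fluor fluorescence from PXR-Luc HepG2 cells. Plated cells rested 5hr, then were treated with compounds for 24hr at 37C and 5% CO2, with reagent present during the last hour.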
A short description of assay [5]: Caspase-3/7 induction in HepG2 cells by small molecules, qHTS assay (AID 1346978). Note: % is set by controls: 0 for no effect and ±100 for the full control effect; nearly all actives have a fitted effect of over 15% in size. Summed up: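 Wild-type HepG2 cells, 2,000/well, settled 5 hr at 37 C and 5% CO2, then compound-treated for 17 hr; caspase-3/7 activity read by luminescent Caspase-Glo 3/7 after 30 min at room temperature.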
Assay [6] is described as follows: Caspase-3/7 induction in CHO-K1 cells by small molecules, qHTS cell viability counter screen (AID 1346979). Note: % is set by controls: 0 for no effect and ±100 for the full control effect; nearly all actives have a fitted effect of over 35% in size. In outline:
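To flag cytotoxic compounds, treated CHO-K1 wild-type cells were given CellTiter-Fluor at 16hr and read fluorescently after 1hr at 37C; the caspase-3/7 luminescence was measured in these same wells.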

Assay [7] is described as follows: Caspase-3/7 induction in CHO-K1 cells by small molecules, qHTS assay (AID 1346980). Note: % is set by controls: 0 for no effect and ±100 for the full control effect; nearly all actives have a fitted effect of over 15% in size. Summed up: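 Wild-type CHO-K1 cells exposed to compounds for 17hr at 37 C, 5% CO2. Caspase-3/7 activity then measured by Caspase-Glo 3/7 luminescence after 30min at room temperature.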
Assay [8] can be described thus: Caspase-3/7 induction in HepG2 cells by small molecules, qHTS cell viability counter screen (AID 1346981). Note: series mostly up to about 92 µM; % is set by controls: 0 for no effect and ±100 for the full control effect; nearly all actives have a fitted effect of over 30% in size. Summed up:
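Cell viability is measured as a cytotoxicity counter screen alongside the Caspase-Glo 3/7 readout in identical wells. Wild-type HepG2 cells are treated with test compounds for 16 hr at 37 C before CellTiter-Fluor addition and a 1-hr incubation.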

In assay [9] the target is Nuclear receptor subfamily 1 group I member 2 (Homo sapiens) (UniProt O75469). The assay is described as follows: Human pregnane X receptor (PXR) small molecule agonists, qHTS assay (AID 1346982). For activation: % is set by controls: 0 for no effect and ±100 for the full control effect. Note: nearly all actives have a fitted effect of over 35% in size. Note: potency is the fitted concentration of half-maximal effect. Summed up: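 Cells: HepG2 stably carrying PXR-Luc. Medium held 5% charcoal-stripped FBS. Compounds in DMSO added after 5 hr plating, incubated 24 hr, then luminescence quantified with ONE-Glo.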
Sequence of Nuclear receptor subfamily 1 group I member 2 (Homo sapiens) (O75469 whole entry, looked up): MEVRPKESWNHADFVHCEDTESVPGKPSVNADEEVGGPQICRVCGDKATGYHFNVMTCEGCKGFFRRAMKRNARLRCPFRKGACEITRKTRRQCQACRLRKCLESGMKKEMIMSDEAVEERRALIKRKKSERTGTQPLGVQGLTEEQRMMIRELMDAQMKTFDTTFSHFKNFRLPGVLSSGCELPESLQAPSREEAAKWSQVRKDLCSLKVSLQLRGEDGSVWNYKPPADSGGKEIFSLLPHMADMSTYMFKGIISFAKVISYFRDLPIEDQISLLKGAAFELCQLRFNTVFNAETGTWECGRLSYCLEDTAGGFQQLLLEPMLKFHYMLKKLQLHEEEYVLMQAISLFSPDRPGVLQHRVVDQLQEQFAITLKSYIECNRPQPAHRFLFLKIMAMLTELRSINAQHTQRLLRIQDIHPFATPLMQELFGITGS

For assay [10], the target named is Cytochrome P450 2D6 (Homo sapiens) (UniProt P10635). Kind of assay: Cytochrome P450 Family 2 Subfamily D Member 6 (CYP2D6) small molecule antagonists: luciferase reporter qHTS assay (AID 1671196). Note: nearly all actives have a fitted effect of over 50% in size. Note: potency is the fitted concentration of half-maximal effect. In outline: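 Enzyme and proluciferin substrate were first combined with test chemical for 10 min at room temperature. Adding NADPH regeneration solution started a 1 h reaction, stopped with luciferin detection reagent and read by luminescence 20 min later.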
Sequence of Cytochrome P450 2D6 (Homo sapiens) (P10635 whole entry, looked up): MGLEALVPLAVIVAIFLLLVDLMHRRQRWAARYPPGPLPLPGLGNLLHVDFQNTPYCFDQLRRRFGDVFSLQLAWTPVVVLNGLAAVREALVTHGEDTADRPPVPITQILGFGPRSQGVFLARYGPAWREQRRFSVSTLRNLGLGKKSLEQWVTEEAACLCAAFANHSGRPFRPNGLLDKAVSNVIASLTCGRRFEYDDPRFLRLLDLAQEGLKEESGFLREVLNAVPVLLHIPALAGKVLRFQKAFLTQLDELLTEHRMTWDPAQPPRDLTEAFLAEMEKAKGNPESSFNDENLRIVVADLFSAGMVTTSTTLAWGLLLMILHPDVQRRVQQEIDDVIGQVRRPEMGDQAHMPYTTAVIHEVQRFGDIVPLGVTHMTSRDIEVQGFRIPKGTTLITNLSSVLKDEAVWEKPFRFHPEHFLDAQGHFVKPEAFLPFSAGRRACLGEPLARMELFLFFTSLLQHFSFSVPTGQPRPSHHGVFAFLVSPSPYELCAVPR
(A reporter such as luciferase makes a cellular process visible.)

The target in assay [11] is Cytochrome P450 2C19 (Homo sapiens) (UniProt P33261). The assay is described as follows: Cytochrome P450 Family 2 Subfamily C Member 19 (CYP2C19) small molecule antagonists: luciferase reporter qHTS assay (AID 1671197). Note: nearly all actives have a fitted effect of over 65% in size. Note: potency is the fitted concentration of half-maximal effect. Summed up: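 Light output is proportional to CYP2C19 activity: proluciferin substrate is converted to luciferin, then detected by a luciferin detection reagent that also stops the 1 h, 37C NADPH-driven reaction. Ketoconazole serves as positive control.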
Sequence of Cytochrome P450 2C19 (Homo sapiens) (P33261 whole entry, looked up): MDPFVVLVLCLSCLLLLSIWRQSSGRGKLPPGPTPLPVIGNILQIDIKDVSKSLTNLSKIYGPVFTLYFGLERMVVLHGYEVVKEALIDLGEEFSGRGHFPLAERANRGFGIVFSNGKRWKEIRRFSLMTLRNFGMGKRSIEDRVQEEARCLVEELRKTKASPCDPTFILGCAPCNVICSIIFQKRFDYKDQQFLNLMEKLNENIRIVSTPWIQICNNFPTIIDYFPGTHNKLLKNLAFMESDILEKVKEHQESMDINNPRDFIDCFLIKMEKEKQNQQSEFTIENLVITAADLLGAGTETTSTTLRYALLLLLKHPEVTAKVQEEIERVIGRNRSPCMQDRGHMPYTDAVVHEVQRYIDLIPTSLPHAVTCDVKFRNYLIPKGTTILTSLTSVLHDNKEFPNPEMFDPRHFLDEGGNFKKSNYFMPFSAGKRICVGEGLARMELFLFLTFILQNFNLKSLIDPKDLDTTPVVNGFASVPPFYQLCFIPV

For assay [12], the target named is Cytochrome P450 2C9 (Homo sapiens) (UniProt P11712). The assay is described as follows: Cytochrome P450 Family 2 Subfamily C Member 9 (CYP2C9) small molecule antagonists: luciferase reporter qHTS assay (AID 1671198). Note: series mostly up to about 120 µM; % is set by controls: 0 for no effect and ±100 for the full control effect; nearly all actives have a fitted effect of over 50% in size. Summed up: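 P450-Glo proluciferin substrate with CYP2C9 enzyme; 10 min RT preincubation, then NADPH regeneration 1 h at 37C; luciferin detection reagent 20 min RT, luminescence in relative luminescence units.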
Sequence of Cytochrome P450 2C9 (Homo sapiens) (P11712 whole entry, looked up): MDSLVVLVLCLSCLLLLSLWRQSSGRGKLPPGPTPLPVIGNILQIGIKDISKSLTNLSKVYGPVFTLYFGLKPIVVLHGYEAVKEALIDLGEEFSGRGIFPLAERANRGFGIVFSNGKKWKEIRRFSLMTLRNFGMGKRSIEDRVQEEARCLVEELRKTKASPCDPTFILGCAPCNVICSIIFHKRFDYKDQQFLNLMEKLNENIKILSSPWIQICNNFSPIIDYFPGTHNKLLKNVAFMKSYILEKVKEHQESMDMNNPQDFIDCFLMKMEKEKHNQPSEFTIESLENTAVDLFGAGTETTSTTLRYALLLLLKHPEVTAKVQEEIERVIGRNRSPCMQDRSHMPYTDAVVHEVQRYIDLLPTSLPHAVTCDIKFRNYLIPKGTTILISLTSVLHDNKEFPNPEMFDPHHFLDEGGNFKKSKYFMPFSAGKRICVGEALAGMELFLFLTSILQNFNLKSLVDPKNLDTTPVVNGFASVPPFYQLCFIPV

The target of assay [13] is Cytochrome P450 1A2 (Homo sapiens) (UniProt P05177). Kind of assay: Cytochrome P450 Family 1 Subfamily A Member 2 (CYP1A2) small molecule antagonists: luciferase reporter qHTS assay (AID 1671199). Note: series mostly up to about 120 µM; % is set by controls: 0 for no effect and ±100 for the full control effect; nearly all actives have a fitted effect of over 50% in size. In outline:
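Compounds were incubated with CYP1A2 and a luminogenic proluciferin substrate for 10 min at room temperature before the reaction was started with NADPH regeneration solution. After 1 h, detection reagent was added and light output, proportional to CYP activity, was recorded.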

The target of assay [14] is Cytochrome P450 3A4 (Homo sapiens) (UniProt P08684). The assay is described as follows: Cytochrome P450 Family 3 Subfamily A Member 4 (CYP3A4) small molecule antagonists: luciferase reporter qHTS assay (AID 1671201). Note: nearly all actives have a fitted effect of over 50% in size. Note: potency is the fitted concentration of half-maximal effect. Summed up: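 Setup: enzyme-substrate mix, compound pin transfer, 10 min RT. Reaction: NADPH regeneration solution, 1 h RT. Readout: detection reagent stops turnover, luminescence measured after 20 min, expressed in relative luminescence units.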
Sequence of Cytochrome P450 3A4 (Homo sapiens) (P08684 whole entry, looked up): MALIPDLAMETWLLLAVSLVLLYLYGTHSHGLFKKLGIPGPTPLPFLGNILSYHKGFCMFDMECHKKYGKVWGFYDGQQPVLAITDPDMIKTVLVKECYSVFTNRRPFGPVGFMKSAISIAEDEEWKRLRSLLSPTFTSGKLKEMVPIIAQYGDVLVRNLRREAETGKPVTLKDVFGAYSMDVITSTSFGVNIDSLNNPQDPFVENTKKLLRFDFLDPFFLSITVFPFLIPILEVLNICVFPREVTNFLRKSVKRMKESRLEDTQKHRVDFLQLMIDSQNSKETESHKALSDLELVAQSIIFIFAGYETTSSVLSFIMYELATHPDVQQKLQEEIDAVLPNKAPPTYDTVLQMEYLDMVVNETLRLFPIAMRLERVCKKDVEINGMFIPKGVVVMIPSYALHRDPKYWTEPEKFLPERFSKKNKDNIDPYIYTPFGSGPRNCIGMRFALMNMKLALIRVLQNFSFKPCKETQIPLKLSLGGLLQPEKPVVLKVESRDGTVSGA

The target in assay [15] is Voltage-gated inwardly rectifying potassium channel KCNH2 (Homo sapiens) (UniProt Q12809). Kind of assay: Human Ether-a-go-go-Related Gene (hERG) channel small molecule antagonists: fluorescence cell-based qHTS assay (AID 1671200). In outline:
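Measured: Tl+ flux via fluorescence (480/540 nm) in hERG-expressing U2OS cells after 1 h dye loading at room temperature.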
Background: Block of hERG is tested as a sign of cardiac risk.

The target in assay [16] is Thyrotropin-releasing hormone receptor (Homo sapiens) (UniProt P34981). Kind of assay: qHTS assay to identify small molecule antagonists of the thyrotropin-releasing hormone receptor (TRHR) signaling pathway (AID 1346877; active = well fitted inhibition curve with a large enough effect in the repeat runs, not every such curve was filed as active; note: series mostly up to about 51 µM; % is set by controls: 0 for no effect and ±100 for the full control effect). In outline: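 Antagonism is measured as suppression of the calcium response to 1 nM TRH in TRHR-HEK293 cells that have been dye-loaded for 2 h at 37 °C after overnight plating. Each compound is tested at 15 concentrations in triplicate.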

Assay [17] deals with Nuclear receptor subfamily 1 group I member 2 (Rattus norvegicus) (UniProt Q9R1A7). The assay is described as follows: Rat pregnane X receptor (rPXR) activation by small molecules, qHTS assay (AID 1346983). Note: % is set by controls: 0 for no effect and ±100 for the full control effect; nearly all actives have a fitted effect of over 20% in size. The settings on record: rPXR luciferase reporter cells, One-Glo luminescence, 24 h; stronger effect = higher value. In outline:
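Cell-based rPXR activation assay: rPXR cells, 2,000 per well, rested 5hr at 37 C, then exposed to compounds in DMSO for 24 hr at 37 C. Luciferase activity read by One-Glo luminescence after 30 min at room temperature.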

The target in assay [18] is Nuclear receptor subfamily 1 group I member 2 (Homo sapiens) (UniProt O75469). Kind of assay: CYP3A4 induction through human pregnane X receptor (PXR) by small molecules, qHTS assay (AID 1346984). Note: potency is the fitted concentration of half-maximal effect; nearly all actives have a fitted effect of over 40% in size. Summed up:
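Quantitative HTS in DPX-2 cells, i.e. HepG2 transfected with PXR response element and CYP3A4-promoter luciferase. Compounds in DMSO incubated 24hr at 37C; then P450-Glo CYP3A4 substrate, 3uM final, 3hr; One-Glo luminescence.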

Assay [19] shares this target. Kind of assay: Human pregnane X receptor (PXR) activation by small molecules, qHTS assay (AID 1346985). Note: potency is the fitted concentration of half-maximal effect; nearly all actives have a fitted effect of over 40% in size. Summed up: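 DPX-2 cells (HepG2 co-transfected with a PXR response element and a CYP3A4-promoter luciferase construct) were seeded at 2,000 per well, rested 5 hr at 37C, then exposed to DMSO-dissolved compounds for 24 hr. Activation was read as luciferase luminescence.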

Molecules are shown by their SMILES. Unmarked numbers belong to inactive results. Results filed as inconclusive are left out. Active and inactive are the calls of the source. Unless noted, calls come from the whole dose curve; as a rule, active = well fitted curve in the direction sought with a large enough effect in the repeat runs; inconclusive = weak or mixed curves; inactive = no such curve, though single readings can be large; an effect the other way counts as inactive or inconclusive.

Sequence of Voltage-gated inwardly rectifying potassium channel KCNH2 (Homo sapiens) (Q12809 whole entry, looked up): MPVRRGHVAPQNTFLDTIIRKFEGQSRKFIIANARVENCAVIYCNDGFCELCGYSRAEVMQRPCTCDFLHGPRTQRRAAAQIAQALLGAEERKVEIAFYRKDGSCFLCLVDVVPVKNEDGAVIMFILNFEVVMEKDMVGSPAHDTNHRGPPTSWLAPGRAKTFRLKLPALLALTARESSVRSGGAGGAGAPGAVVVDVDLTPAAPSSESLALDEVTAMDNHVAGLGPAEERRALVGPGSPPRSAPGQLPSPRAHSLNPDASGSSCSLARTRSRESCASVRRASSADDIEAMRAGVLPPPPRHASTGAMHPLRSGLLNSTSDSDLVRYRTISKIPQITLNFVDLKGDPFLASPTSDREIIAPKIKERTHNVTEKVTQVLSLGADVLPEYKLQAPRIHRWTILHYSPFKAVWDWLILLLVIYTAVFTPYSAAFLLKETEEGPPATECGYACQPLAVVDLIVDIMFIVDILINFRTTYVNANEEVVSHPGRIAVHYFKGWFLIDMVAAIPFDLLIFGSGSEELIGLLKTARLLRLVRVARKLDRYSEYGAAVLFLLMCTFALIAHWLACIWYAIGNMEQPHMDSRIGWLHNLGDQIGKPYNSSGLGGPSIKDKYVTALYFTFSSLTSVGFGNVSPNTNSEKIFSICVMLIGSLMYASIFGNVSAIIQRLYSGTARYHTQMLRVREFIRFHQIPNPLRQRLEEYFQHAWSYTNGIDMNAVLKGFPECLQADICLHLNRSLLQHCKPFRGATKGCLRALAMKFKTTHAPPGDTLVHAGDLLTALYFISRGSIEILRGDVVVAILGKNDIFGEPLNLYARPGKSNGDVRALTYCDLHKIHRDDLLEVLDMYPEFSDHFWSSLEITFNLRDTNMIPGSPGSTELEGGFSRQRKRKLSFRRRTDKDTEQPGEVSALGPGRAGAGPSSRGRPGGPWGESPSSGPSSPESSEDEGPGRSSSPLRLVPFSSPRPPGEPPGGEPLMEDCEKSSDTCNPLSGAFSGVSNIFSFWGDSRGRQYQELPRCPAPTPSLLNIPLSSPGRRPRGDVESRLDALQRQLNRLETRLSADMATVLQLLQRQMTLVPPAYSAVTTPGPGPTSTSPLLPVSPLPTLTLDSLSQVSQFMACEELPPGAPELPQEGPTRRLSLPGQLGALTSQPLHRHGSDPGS
Sequence of Cytochrome P450 1A2 (Homo sapiens) (P05177 whole entry, looked up): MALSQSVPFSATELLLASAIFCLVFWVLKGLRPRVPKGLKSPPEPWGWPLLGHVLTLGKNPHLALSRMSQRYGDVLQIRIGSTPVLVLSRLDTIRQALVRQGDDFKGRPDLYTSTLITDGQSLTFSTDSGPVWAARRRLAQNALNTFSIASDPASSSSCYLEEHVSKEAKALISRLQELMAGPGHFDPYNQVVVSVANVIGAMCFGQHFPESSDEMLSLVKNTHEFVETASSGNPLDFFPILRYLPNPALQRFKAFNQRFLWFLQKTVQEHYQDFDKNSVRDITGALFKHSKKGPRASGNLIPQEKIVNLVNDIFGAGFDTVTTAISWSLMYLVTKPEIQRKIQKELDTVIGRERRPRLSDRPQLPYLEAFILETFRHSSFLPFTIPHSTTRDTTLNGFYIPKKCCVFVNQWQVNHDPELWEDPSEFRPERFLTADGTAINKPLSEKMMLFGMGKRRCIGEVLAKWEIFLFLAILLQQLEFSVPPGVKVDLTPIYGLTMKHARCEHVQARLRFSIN
Sequence of Nuclear receptor subfamily 1 group I member 2 (Rattus norvegicus) (Q9R1A7 whole entry, looked up): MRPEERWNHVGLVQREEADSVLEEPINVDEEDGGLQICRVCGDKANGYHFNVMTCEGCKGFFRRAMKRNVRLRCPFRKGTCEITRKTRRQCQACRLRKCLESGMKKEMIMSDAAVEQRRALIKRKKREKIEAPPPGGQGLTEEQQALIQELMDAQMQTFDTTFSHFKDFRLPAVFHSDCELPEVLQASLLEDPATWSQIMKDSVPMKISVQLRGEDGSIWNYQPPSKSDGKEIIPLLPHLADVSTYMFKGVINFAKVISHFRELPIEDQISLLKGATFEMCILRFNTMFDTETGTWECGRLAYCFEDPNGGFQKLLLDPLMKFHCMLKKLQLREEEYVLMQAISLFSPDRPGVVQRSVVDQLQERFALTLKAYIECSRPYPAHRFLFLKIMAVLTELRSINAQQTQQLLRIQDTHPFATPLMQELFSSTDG

As to `CC(=O)OC1CCCCC1C(C)(C)C` (stereo unspecified), the result in assay [1], in assay [2], in assay [3], in [4], in assay [5] and in assay [7] was inactive. Moreover, the result in assay [8] was inactive. In addition, the Potency entry in assay [6], in assay [9], in assay [10], in assay [11], in [12] and in [13] was “inactive” in each case. Further, the Potency result in assay [14] was “inactive”.

For the compound `N#Cc1cscn1`, the compound was classed as inactive in [1], in [2], in assay [3], in assay [4], in [5] and in assay [7]. Moreover, the result in assay [8] was inactive. Moreover, the Potency result in assay [6], in assay [9], in assay [11], in assay [12], in assay [13] and in assay [15] was “inactive” each time. The Potency entry in [14] is “inactive”.

As to `CC1=NN(c2ccc(S(=O)(=O)O)cc2)C(=O)C1`, the call in [1], in assay [2], in assay [16], in [4], in assay [5] and in assay [7] was inactive. For the same compound, in assay [8], the result was inactive. Also, the Potency entry in [6], in assay [9], in assay [12], in assay [13], in [15] and in assay [14] was “inactive” in each case. Further, the Potency in assay [11] was 79.6 µM (active).

On to `COC(=O)c1cc(Cl)cc(Cl)c1`, for which the compound was classed as inactive in assay [1], in assay [2], in assay [3], in assay [4], in assay [5] and in assay [7]. The result in assay [8] was inactive. Besides, the Potency result in [6], in assay [9], in assay [10], in assay [12], in assay [15] and in assay [14] was “inactive” each time.

Regarding `CC(CO)(CO)CO`, the compound was classed as inactive in [1], in [2], in [3], in assay [4], in [5] and in assay [7]. Besides, in assay [8], the call was inactive. In addition, the Potency entry in [6], in [9], in assay [11], in [12], in assay [15] and in [14] was “inactive” each time. The Potency in [10] is 28.6 µM (active).

With `CC1c2ccccc2CN1NC(=O)c1ccc(Cl)c(S(N)(=O)=O)c1` (stereo unspecified), the compound was called inactive in [1], in assay [2], in assay [16], in [4], in assay [5] and in [8]. Moreover, the Potency entry in [6], in assay [9], in assay [10], in [13] and in assay [14] was “inactive” each time.

For `CC(=O)C1C(=O)C=C(C)OC1=O` (stereo unspecified), the compound was classed as inactive in assay [1], in assay [2], in [16], in assay [4], in assay [5] and in assay [7]. Also, in [8], the compound was classed as inactive. Further, the Potency entry in assay [6], in assay [9], in assay [11], in assay [13], in assay [15] and in assay [14] was “inactive” in each case.

`C=CCN1C[C@H](C(=O)N(CCCN(C)C)C(=O)NCC)C[C@@H]2c3cccc4[nH]cc(c34)C[C@H]21`: the compound was called inactive in [1], in assay [2], in assay [16], in assay [5] and in assay [7]. In addition, the Potency in [9] is 29.8 µM (active); in assay [18], 12.6 µM (active); in assay [19] it was 15.8 µM (active); in assay [14], 977 nM (active). For the same compound, the max activation in assay [17] was -1.45%. For the same compound, the Potency entry in [11], in assay [12] and in assay [13] was “inactive” in each case.
